Our source for the Potency, outcome and activity change, negative = cytotoxicity values is PubChem BioAssay (Tox21).

A short description of assay [1]: qHTS assay to identify small molecule antagonists of the estrogen receptor beta (ER-beta) signaling pathway - cell viability counter screen (AID 1259382; active = well fitted curve in the direction sought with a large enough effect in the repeat runs; an effect the other way counts as inactive or inconclusive;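 note: HEK293T cells carrying ER-beta-UAS-bla reporter stimulated with estradiol; series mostly up to about 92 µM; nearly all actives have a fitted effect of over 55% in size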). In a few lines:
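CellTiter-Glo ATP luminescence measured after the LiveBLAzer read in the same wells; ER-beta-UAS-bla HEK293T cells, 16 hr compound treatment with 1nM 17-beta-estradiol agonist at 37C, 5% CO2.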

Assay [2] in a line: qHTS assay to identify small molecule agonists or antagonists of the thyroid stimulating hormone receptor (TSHR) signaling pathway - wild type cell line counter screen (AID 1259384). In a few lines:
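Wild-type HEK293 cells were plated 18 h at 37 C/5% CO2, pin-dosed with compound plus Ro20-1724 medium, held 30 min at room temperature, then given cAMP-d2 and anti-cAMP-cryptate; fluorescence was read after 1 h. Fifteen concentrations, triplicate.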

Assay [3] deals with Thyrotropin receptor (Homo sapiens) (UniProt P16473). Kind of assay: qHTS assay to identify small molecule antagonists of the thyroid stimulating hormone receptor (TSHR) signaling pathway (AID 1259385). Note: nearly all actives have a fitted effect of over 20% in size. In a few lines:
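TSHR-HEK293 cells were plated and held 18 h at 37C/5% CO2, then given compound plus Ro20-1724 and stimulated with TSH at 1.5 ng/mL final. After 30 min at room temperature, cAMP was detected with cAMP-d2/anti-cAMP-cryptate (1 h) by fluorescence.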

Assay [4] in a line: qHTS assay to identify small molecule agonists of the estrogen receptor alpha (ER-alpha) signaling pathway in the presence of an antagonist - cell viability counter screen (AID 1259386; active = well fitted curve in the direction sought with a large enough effect in the repeat runs; an effect the other way counts as inactive or inconclusive;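 note: series mostly up to about 92 µM; cells exposed to compounds for 22 h at 37 °C before the viability read; nearly all actives have a fitted effect of over 30% in size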). In a few lines: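 Using estrogen-depleted VM7Luc4E2 cells, the 15-concentration compound series was applied together with 10.0nM ICI-182,780 and incubated 22hr at 37C/5% CO2. Cell viability was then scored by CellTiter-Fluor.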

The target in assay [5] is Progesterone receptor (Homo sapiens) (UniProt P06401). In words: qHTS assay to identify small molecule agonists of the progesterone receptor (PR) signaling pathway (AID 1346784). Note: nearly all actives have a fitted effect of over 30% in size. In a few lines: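 Cells (PR-UAS-bla HEK 293T, GripTite) were plated in assay medium containing 2% charcoal-stripped FBS and incubated 6 hr. Test compounds in DMSO were added for 16 hr at 37C. FRET substrate was then loaded for 2 hr at room temperature before fluorescence reading.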

For assay [6] the target is unchanged. Kind of assay: qHTS assay to identify small molecule antagonists of the progesterone receptor (PR) signaling pathway (AID 1346795; active = well fitted inhibition curve with a large enough effect in the signal ratio in the repeat runs, not every such curve was filed as active; the % refers to the signal ratio). In a few lines: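 Antagonist mode: compounds tested against 1 nM (final) promegestone stimulation in HEK293T cells expressing PR-UAS-bla reporter, 16 hr at 37C, 5% CO2; beta-lactamase activity detected via B/G FRET substrate after 2 hr at room temperature.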

Assay [7] is described as follows: qHTS assay to identify small molecule antagonists of the progesterone receptor (PR) signaling pathway - cell viability counter screen (AID 1346798; active = well fitted curve in the direction sought with a large enough effect in the repeat runs; an effect the other way counts as inactive or inconclusive; note: nearly all actives have a fitted effect of over 50% in size; note: potency is the fitted concentration of half-maximal effect; for activity change, negative = cytotoxicity: series mostly up to about 92 µM). In a few lines:
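Counter screen for cytotoxicity: viability of PR-UAS-bla HEK293T cells was measured with CellTiter-Glo luminescence following 16 hr compound exposure in the presence of R5020.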

Assay [8] can be described thus: qHTS assay to identify small molecule agonists of the progesterone receptor (PR) signaling pathway - cell viability counter screen (AID 1346799). Note: nearly all actives have a fitted effect of over 45% in size. In a few lines: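 Cells (PR-UAS-bla HEK293T) are plated at 3,000/well in 2% charcoal-stripped FBS medium, rested 6 hr, dosed and incubated 16 hr at 37C. CellTiter-Glo is then added and luminescence measured after 30 min at room temperature.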

Results filed as inconclusive are left out. Unmarked numbers belong to inactive results. Calls of active or inactive are those of the source. Unless noted, calls come from the whole dose curve.
% is set by controls: 0 for no effect and ±100 for the full control effect.

Chain of Progesterone receptor (Homo sapiens) (P06401 whole entry, looked up): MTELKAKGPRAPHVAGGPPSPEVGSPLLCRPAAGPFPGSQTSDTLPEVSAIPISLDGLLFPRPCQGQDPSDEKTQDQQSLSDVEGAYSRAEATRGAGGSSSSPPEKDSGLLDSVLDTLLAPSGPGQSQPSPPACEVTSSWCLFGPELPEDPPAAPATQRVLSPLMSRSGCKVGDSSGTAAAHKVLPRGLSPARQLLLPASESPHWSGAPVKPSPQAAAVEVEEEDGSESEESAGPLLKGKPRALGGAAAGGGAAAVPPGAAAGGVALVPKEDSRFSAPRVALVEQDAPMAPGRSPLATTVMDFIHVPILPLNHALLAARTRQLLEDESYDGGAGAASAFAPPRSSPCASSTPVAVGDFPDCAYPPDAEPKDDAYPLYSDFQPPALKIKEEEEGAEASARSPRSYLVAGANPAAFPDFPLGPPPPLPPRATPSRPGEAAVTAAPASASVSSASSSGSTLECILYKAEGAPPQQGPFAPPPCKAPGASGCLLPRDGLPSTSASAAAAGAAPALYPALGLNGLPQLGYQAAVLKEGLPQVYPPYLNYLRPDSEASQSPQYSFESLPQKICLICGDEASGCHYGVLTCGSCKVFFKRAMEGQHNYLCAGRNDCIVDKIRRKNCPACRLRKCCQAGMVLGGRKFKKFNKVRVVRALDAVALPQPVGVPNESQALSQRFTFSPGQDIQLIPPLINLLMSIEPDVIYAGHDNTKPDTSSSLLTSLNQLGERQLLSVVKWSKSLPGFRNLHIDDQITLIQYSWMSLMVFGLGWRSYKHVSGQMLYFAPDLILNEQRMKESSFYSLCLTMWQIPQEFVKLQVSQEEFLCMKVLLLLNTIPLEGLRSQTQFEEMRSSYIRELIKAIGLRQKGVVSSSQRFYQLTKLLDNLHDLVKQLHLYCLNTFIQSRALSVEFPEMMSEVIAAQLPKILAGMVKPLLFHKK
Chain of Thyrotropin receptor (Homo sapiens) (P16473 whole entry, looked up): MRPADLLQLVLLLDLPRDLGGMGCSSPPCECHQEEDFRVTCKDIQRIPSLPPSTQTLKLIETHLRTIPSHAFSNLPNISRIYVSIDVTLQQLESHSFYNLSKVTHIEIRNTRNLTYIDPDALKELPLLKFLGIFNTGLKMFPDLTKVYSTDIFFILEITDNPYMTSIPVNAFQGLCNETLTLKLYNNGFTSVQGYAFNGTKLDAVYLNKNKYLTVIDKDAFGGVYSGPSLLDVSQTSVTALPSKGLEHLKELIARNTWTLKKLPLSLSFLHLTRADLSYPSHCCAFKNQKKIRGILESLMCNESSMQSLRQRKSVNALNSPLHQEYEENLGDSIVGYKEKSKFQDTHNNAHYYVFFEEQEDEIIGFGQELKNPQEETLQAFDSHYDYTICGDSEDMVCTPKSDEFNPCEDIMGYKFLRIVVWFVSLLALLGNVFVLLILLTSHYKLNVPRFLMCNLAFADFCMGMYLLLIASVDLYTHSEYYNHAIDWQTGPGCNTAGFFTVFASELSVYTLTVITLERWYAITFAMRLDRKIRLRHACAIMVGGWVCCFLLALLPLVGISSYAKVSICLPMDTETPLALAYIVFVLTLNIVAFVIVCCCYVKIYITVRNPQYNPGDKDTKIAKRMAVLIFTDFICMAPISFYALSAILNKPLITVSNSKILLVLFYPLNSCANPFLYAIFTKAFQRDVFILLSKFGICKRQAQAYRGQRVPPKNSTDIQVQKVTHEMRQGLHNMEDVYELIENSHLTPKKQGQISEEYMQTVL

In the case of `Cc1occc(=O)c1O`, the Potency entry in assay [1], in assay [3], in assay [4], in assay [5], in assay [6] and in assay [7] was “inactive” throughout. Also, in assay [8], the Potency result is “inactive”. Also, the molecule was called inactive in assay [2].

As to `CC1CCC2CC1C2(C)C` (configuration not stated), the Potency result in assay [1], in assay [3], in assay [4], in assay [7] and in assay [8] was “inactive” throughout. Moreover, the result in assay [2] was inactive.

Regarding `O=C1CCC(N2C(=O)c3ccccc3C2=O)C(=O)N1` (configuration not stated), the Potency result in assay [1], in assay [3], in assay [4], in assay [5], in assay [7] and in assay [8] was “inactive” each time. Besides, the result in assay [2] was inactive.

As to `NNc1nncc2ccccc12`, the Potency result in assay [1], in assay [3] and in assay [5] was “inactive” throughout. In addition, the outcome in assay [2] was inactive. In addition, the figures for the activity change, negative = cytotoxicity in assay [4], in assay [7] and in assay [8] were -0.882% [at 19 µM], -14.1% [at 18.9 µM] and -14.8% [at 19 µM], respectively.

For the molecule `COc1ccc2cc([C@H](C)C(=O)O)ccc2c1`, the Potency entry in assay [1], in assay [3], in assay [4], in assay [6], in assay [7] and in assay [8] was “inactive” in each case. In addition, the result in assay [2] was inactive.

On to `CN(C)CCC(c1ccc(Cl)cc1)c1ccccn1` (configuration not stated), for which the call in assay [2] was inactive. The Potency entry in assay [3], in assay [4], in assay [5] and in assay [6] was “inactive” each time. The Potency in assay [7] was 54.6 µM (active).

Take `CCCCCC/C(C=O)=C\c1ccccc1`: the Potency entry in assay [1], in assay [3], in assay [4], in assay [5], in assay [7] and in assay [8] was “inactive” throughout. Moreover, the outcome in assay [2] was inactive.

As for `CN(C)CCOCCN(C)C`, the Potency result in assay [1], in assay [3], in assay [4], in assay [7] and in assay [8] was “inactive” throughout. Further, the molecule was classed as inactive in assay [2].

Regarding `O=C(O)c1cc(C(=O)O)cc(S(=O)(=O)O)c1`, the Potency result in assay [1], in assay [3], in assay [4], in assay [5], in assay [7] and in assay [8] was “inactive” throughout. Further, the outcome in assay [2] was inactive.

`O=C(CC(C(=O)OC1CCCCC1)S(=O)(=O)O)OC1CCCCC1` (configuration not stated): the Potency entry in assay [1], in assay [3], in assay [4], in assay [5], in assay [6] and in assay [7] was “inactive” in each case. The Potency entry in assay [8] was “inactive”. The outcome in assay [2] was inactive.

On to `OCC(CO)(CBr)CBr`, for which the Potency result in assay [1], in assay [3], in assay [4], in assay [5], in assay [7] and in assay [8] was “inactive” in each case. In assay [2], the outcome was inactive.

Consider `CCCSc1ccc2nc(NC(=O)OC)[nH]c2c1`, for which the Potency entry in assay [1], in assay [4] and in assay [8] was “inactive” throughout.

As for `O=c1[nH]c(=O)n([C@H]2CCCO2)cc1F`, the Potency entry in assay [1], in assay [3], in assay [4], in assay [5], in assay [7] and in assay [8] was “inactive” throughout. The call in assay [2] was inactive.

Turning to `CC(C)CC(=O)CC(C)C`, the Potency entry in assay [1], in assay [4], in assay [5], in assay [7] and in assay [8] was “inactive” each time.

Regarding `CCCCC(CC)COC(=O)CS` (configuration not stated), the Potency entry in assay [1], in assay [3], in assay [4], in assay [5], in assay [7] and in assay [8] was “inactive” throughout. Besides, in assay [2], the call was inactive.

Turning to `O=C(O)[C@H](O)[C@@H](O)[C@H](O)[C@H](O)CO`, the Potency entry in assay [1], in assay [4], in assay [6], in assay [7] and in assay [8] was “inactive” throughout.

Consider `CC1=CC(=O)NS(=O)(=O)O1`, for which the Potency entry in assay [1], in assay [3], in assay [4], in assay [6], in assay [7] and in assay [8] was “inactive” each time. Moreover, the result in assay [2] was inactive.

As for `O=C(O)c1ccc(C(=O)O)cc1`, the Potency entry in assay [1], in assay [3], in assay [4], in assay [5], in assay [7] and in assay [8] was “inactive” in each case. The molecule was called inactive in assay [2].

In the case of `CCCCCCCCCCCCc1ccccc1`, the Potency result in assay [1], in assay [3], in assay [4], in assay [6], in assay [7] and in assay [8] was “inactive” each time. Moreover, the molecule was called inactive in assay [2].

Consider `Cc1cccnc1`, for which the Potency result in assay [1], in assay [3], in assay [4], in assay [5], in assay [6] and in assay [7] was “inactive” in each case. Also, the Potency entry in assay [8] was “inactive”. Moreover, the molecule was called inactive in assay [2].

Take `C=C(C)C(=O)OCCOCCOCCOC(=O)C(=C)C`: the Potency result in assay [1], in assay [3], in assay [4], in assay [6], in assay [7] and in assay [8] was “inactive” each time. Also, the call in assay [2] was inactive.

Regarding `C#C[C@]1(O)CC[C@H]2[C@@H]3CCC4=CC(=O)CC[C@@H]4[C@H]3CC[C@@]21C`, the Potency entry in assay [1], in assay [3], in assay [4], in assay [7] and in assay [8] was “inactive” in each case. Besides, in assay [2], the call was inactive.

As for `O=c1[nH]nnc2ccccc12`, the Potency result in assay [1], in assay [3], in assay [4], in assay [6], in assay [7] and in assay [8] was “inactive” in each case. In addition, the call in assay [2] was inactive.

In the case of `CCCCCC(N)=O`, the Potency entry in assay [1], in assay [3], in assay [4], in assay [7] and in assay [8] was “inactive” throughout. The call in assay [2] was inactive.

Turning to `Oc1cccc2ccccc12`, the Potency result in assay [1], in assay [3], in assay [4], in assay [5], in assay [7] and in assay [8] was “inactive” each time. In addition, the molecule was classed as inactive in assay [2].

Take `COc1ccc(Cl)cc1C(=O)NCCc1ccc(S(=O)(=O)NC(=O)NC2CCCCC2)cc1`: the Potency result in assay [1], in assay [3], in assay [4], in assay [7] and in assay [8] was “inactive” each time. Further, the result in assay [2] was inactive.

`Nc1ccccc1[N+](=O)[O-]`: the Potency result in assay [1], in assay [4], in assay [5], in assay [7] and in assay [8] was “inactive” each time. Also, the result in assay [2] was inactive.

As for `OCCOCCN1CCN(C2=Nc3ccccc3Sc3ccccc32)CC1`, the Potency result in assay [1], in assay [3], in assay [4], in assay [5], in assay [7] and in assay [8] was “inactive” throughout. For the same molecule, the call in assay [2] was inactive.

Regarding `CCCCC(CC)CO` (configuration not stated), the Potency entry in assay [1], in assay [3], in assay [4], in assay [6], in assay [7] and in assay [8] was “inactive” each time. The molecule was called inactive in assay [2].

On to `CCC(O)OCCCOC` (configuration not stated), for which the Potency result in assay [1], in assay [3], in assay [4], in assay [6], in assay [7] and in assay [8] was “inactive” each time. The molecule was called inactive in assay [2].

Take `CSCCC=O`: the Potency result in assay [1], in assay [4], in assay [6], in assay [7] and in assay [8] was “inactive” throughout.

For `O=C(Oc1ccccc1)c1ccccc1`, the Potency entry in assay [1], in assay [3], in assay [4], in assay [6], in assay [7] and in assay [8] was “inactive” throughout. Also, in assay [2], the outcome was inactive.

Take `ON=C1CCCCC1`: the Potency result in assay [1], in assay [3], in assay [4], in assay [6], in assay [7] and in assay [8] was “inactive” each time. In assay [2], the call was inactive.
